Reference: PubChem BioAssay (EPA / NIEHS)
Results filed as inconclusive are left out. Calls of active or inactive are those of the source. How the source made its calls: active means hit-call score of the fitted dose curve at least 0.9, where 1 is the maximum; inconclusive means response in the unintended direction; inactive means score below 0.9.

What follows are molecules tested against human Dopamine Transporter (DAT), SLC6A3 (gene 6531) (UniProt Q01959) (assay: NVS_TR_hDAT: NovaScreen (NVS) Transporter Assay for human Dopamine Transporter (DAT) (AID 2283374)).
Method: NVS_TR_hDAT is a biochemical, single-readout assay that uses extracted gene-proteins in a cell-free assay. Measurements were taken 1 hour after chemical dosing in a 96-well plate.NVS_TR_hDAT is one of one assay component(s) measured or calculated from the NVS_TR_hDAT assay. It is designed to make measurements of radioligand binding, a form of binding reporter, as detected with scintillation counting signals by Filter-based radiodetection technology.Data from the assay component NVS_TR_hDAT was analyzed into 1 assay endpoint. This assay endpoint, NVS_TR_hDAT, was analyzed in the positive analysis fitting direction relative to DMSO as the negative control and baseline of activity. Using a type of binding reporter, loss-of-signal activity can be used to understand changes in the binding as they relate to the gene SLC6A3. Furthermore, this assay endpoint can be referred to as a primary readout, because the performed assay has only produced 1 assay endpoint. To generalize the intended target to other relatable targets, this assay endpoint is annotated to the transporter intended target family, where the subfamily is neurotransmitter transporter.
Binding assays used specific radioligands (tritiated, iodinated) with non-radioactive competitive displacement ligands in agonist or antagonist protocols (as indicated) and various reference compounds and inhibitors to titrate specific binding to receptors and transporters. Most enzyme assays (CYPs, kinases, phosphatases, proteases, HDACs) used recombinant protein and specific substrates (fluorescence mostly, some colorimetric and radioactive) and inhibitors, followed by a biochemical separation of substrate and product. All assays for the biochemical HTS were initially run in duplicate at a single concentration (10 uM for CYP450 assays and 25 uM for all others). […] Each assay was run with positive and negative controls, and concurrent controls on every plate. The follow-up (secondary) screen tested active chemical-pairs in concentration series, as well as a few additional assays not tested in the primary screen, some selected negative inactives, and several cases re-run in the concentration series for confirmatory purposes.

Sequence of human Dopamine Transporter (DAT), SLC6A3 (gene 6531) (Q01959 whole entry, looked up): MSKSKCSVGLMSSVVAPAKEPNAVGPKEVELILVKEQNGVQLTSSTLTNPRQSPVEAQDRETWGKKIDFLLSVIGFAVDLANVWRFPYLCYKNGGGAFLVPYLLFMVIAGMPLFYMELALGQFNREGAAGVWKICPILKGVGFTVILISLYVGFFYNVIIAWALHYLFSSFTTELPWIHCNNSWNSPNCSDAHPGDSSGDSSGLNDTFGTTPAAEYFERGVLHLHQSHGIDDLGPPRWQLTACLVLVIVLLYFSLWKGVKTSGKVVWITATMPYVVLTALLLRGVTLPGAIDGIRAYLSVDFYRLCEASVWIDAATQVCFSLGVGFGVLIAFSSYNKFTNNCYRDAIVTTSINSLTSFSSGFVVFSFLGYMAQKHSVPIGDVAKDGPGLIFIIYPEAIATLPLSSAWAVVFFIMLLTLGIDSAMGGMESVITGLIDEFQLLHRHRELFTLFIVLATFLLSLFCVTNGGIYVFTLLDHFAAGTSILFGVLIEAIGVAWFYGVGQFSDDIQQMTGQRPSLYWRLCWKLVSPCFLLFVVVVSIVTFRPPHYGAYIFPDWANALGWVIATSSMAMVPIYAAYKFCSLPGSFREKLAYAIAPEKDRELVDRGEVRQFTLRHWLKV

AC50, active:
CN(C)C(=O)NC1(c2ccccc2)CCN(CCC[C@]2(c3ccc(Cl)c(Cl)c3)CCCN(C(=O)c3ccccc3)C2)CC1 0.418 µM
CSc1ccc(Oc2ccc(S(N)(=O)=O)cc2CN(C)C)cc1C 4.52 µM
O=C1OC(c2ccc(O)cc2)(c2ccc(O)cc2)c2ccccc21 6.6 µM
CC(C)NCC(O)c1ccc(O)c(O)c1 (stereo not given) 11.1 µM
CC(COCC(C)OC(=O)c1ccccc1)OC(=O)c1ccccc1 (stereo not given) 19.2 µM
CN(C)CCCN1c2ccccc2Sc2ccc(Cl)cc21 4.24 µM
Cc1cc(Cc2ccc(N)c(C)c2)ccc1N 8.53 µM
O=C1NC(=O)C(c2ccccc2)(c2ccccc2)N1 5.81 µM
O=C(N[C@@H](c1ccccc1)[C@@H]1CCCCN1)c1cccc(C(F)(F)F)c1Cl 12.2 µM
CCCCCCCCCCCCCCOS(=O)(=O)O 41 µM
CCc1nc(N)nc(N)c1-c1ccc(Cl)cc1 0.754 µM

outcome, inactive:
Cc1cc(SC2=C(O)C[C@@](CCc3ccc(N)cc3)(C(C)C)OC2=O)c(C(C)(C)C)cc1CO
CCCCC(CC)COP(=O)(OCC(CC)CCCC)OCC(CC)CCCC (stereo not given)
CC(C)OC(=O)C(C)(C)Oc1ccc(C(=O)c2ccc(Cl)cc2)cc1
Cn1cnc2c1c(=O)[nH]c(=O)n2C
